# Measurements from the supplement of paper PMC11001985.
# Compound: C#CCNC(=O)CCSSCCC(=O)NCCc1ccc(C=O)c(C=O)c1
# Experiment: lysine labeling ratio R10:1 (500 µM / 50 µM probe), SILAC-ABPP in living cells; higher = lower intrinsic lysine reactivity toward the probe, active = 2 or less
# Conditions: HeLa; probe concentrations 500 vs 50 µM
# Procedure, shortened: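 In PBS at room temperature, living HeLa cells grown with SILAC light or heavy labels were treated with 50 µM or 500 µM of an alkyne-tagged, disulfide-linked lysine probe, with label swaps in both directions. Analysis was by LC-MS/MS on a TIMS-TOF Pro after click to biotin-azide, neutravidin capture and DTT release. For each lysine, R is the median across forward and reverse replicates of the filtered median high-probe/low-probe MS1 peptide ratio, capped at 20.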
# UniProt Q15149, sequence (Q15149 whole entry): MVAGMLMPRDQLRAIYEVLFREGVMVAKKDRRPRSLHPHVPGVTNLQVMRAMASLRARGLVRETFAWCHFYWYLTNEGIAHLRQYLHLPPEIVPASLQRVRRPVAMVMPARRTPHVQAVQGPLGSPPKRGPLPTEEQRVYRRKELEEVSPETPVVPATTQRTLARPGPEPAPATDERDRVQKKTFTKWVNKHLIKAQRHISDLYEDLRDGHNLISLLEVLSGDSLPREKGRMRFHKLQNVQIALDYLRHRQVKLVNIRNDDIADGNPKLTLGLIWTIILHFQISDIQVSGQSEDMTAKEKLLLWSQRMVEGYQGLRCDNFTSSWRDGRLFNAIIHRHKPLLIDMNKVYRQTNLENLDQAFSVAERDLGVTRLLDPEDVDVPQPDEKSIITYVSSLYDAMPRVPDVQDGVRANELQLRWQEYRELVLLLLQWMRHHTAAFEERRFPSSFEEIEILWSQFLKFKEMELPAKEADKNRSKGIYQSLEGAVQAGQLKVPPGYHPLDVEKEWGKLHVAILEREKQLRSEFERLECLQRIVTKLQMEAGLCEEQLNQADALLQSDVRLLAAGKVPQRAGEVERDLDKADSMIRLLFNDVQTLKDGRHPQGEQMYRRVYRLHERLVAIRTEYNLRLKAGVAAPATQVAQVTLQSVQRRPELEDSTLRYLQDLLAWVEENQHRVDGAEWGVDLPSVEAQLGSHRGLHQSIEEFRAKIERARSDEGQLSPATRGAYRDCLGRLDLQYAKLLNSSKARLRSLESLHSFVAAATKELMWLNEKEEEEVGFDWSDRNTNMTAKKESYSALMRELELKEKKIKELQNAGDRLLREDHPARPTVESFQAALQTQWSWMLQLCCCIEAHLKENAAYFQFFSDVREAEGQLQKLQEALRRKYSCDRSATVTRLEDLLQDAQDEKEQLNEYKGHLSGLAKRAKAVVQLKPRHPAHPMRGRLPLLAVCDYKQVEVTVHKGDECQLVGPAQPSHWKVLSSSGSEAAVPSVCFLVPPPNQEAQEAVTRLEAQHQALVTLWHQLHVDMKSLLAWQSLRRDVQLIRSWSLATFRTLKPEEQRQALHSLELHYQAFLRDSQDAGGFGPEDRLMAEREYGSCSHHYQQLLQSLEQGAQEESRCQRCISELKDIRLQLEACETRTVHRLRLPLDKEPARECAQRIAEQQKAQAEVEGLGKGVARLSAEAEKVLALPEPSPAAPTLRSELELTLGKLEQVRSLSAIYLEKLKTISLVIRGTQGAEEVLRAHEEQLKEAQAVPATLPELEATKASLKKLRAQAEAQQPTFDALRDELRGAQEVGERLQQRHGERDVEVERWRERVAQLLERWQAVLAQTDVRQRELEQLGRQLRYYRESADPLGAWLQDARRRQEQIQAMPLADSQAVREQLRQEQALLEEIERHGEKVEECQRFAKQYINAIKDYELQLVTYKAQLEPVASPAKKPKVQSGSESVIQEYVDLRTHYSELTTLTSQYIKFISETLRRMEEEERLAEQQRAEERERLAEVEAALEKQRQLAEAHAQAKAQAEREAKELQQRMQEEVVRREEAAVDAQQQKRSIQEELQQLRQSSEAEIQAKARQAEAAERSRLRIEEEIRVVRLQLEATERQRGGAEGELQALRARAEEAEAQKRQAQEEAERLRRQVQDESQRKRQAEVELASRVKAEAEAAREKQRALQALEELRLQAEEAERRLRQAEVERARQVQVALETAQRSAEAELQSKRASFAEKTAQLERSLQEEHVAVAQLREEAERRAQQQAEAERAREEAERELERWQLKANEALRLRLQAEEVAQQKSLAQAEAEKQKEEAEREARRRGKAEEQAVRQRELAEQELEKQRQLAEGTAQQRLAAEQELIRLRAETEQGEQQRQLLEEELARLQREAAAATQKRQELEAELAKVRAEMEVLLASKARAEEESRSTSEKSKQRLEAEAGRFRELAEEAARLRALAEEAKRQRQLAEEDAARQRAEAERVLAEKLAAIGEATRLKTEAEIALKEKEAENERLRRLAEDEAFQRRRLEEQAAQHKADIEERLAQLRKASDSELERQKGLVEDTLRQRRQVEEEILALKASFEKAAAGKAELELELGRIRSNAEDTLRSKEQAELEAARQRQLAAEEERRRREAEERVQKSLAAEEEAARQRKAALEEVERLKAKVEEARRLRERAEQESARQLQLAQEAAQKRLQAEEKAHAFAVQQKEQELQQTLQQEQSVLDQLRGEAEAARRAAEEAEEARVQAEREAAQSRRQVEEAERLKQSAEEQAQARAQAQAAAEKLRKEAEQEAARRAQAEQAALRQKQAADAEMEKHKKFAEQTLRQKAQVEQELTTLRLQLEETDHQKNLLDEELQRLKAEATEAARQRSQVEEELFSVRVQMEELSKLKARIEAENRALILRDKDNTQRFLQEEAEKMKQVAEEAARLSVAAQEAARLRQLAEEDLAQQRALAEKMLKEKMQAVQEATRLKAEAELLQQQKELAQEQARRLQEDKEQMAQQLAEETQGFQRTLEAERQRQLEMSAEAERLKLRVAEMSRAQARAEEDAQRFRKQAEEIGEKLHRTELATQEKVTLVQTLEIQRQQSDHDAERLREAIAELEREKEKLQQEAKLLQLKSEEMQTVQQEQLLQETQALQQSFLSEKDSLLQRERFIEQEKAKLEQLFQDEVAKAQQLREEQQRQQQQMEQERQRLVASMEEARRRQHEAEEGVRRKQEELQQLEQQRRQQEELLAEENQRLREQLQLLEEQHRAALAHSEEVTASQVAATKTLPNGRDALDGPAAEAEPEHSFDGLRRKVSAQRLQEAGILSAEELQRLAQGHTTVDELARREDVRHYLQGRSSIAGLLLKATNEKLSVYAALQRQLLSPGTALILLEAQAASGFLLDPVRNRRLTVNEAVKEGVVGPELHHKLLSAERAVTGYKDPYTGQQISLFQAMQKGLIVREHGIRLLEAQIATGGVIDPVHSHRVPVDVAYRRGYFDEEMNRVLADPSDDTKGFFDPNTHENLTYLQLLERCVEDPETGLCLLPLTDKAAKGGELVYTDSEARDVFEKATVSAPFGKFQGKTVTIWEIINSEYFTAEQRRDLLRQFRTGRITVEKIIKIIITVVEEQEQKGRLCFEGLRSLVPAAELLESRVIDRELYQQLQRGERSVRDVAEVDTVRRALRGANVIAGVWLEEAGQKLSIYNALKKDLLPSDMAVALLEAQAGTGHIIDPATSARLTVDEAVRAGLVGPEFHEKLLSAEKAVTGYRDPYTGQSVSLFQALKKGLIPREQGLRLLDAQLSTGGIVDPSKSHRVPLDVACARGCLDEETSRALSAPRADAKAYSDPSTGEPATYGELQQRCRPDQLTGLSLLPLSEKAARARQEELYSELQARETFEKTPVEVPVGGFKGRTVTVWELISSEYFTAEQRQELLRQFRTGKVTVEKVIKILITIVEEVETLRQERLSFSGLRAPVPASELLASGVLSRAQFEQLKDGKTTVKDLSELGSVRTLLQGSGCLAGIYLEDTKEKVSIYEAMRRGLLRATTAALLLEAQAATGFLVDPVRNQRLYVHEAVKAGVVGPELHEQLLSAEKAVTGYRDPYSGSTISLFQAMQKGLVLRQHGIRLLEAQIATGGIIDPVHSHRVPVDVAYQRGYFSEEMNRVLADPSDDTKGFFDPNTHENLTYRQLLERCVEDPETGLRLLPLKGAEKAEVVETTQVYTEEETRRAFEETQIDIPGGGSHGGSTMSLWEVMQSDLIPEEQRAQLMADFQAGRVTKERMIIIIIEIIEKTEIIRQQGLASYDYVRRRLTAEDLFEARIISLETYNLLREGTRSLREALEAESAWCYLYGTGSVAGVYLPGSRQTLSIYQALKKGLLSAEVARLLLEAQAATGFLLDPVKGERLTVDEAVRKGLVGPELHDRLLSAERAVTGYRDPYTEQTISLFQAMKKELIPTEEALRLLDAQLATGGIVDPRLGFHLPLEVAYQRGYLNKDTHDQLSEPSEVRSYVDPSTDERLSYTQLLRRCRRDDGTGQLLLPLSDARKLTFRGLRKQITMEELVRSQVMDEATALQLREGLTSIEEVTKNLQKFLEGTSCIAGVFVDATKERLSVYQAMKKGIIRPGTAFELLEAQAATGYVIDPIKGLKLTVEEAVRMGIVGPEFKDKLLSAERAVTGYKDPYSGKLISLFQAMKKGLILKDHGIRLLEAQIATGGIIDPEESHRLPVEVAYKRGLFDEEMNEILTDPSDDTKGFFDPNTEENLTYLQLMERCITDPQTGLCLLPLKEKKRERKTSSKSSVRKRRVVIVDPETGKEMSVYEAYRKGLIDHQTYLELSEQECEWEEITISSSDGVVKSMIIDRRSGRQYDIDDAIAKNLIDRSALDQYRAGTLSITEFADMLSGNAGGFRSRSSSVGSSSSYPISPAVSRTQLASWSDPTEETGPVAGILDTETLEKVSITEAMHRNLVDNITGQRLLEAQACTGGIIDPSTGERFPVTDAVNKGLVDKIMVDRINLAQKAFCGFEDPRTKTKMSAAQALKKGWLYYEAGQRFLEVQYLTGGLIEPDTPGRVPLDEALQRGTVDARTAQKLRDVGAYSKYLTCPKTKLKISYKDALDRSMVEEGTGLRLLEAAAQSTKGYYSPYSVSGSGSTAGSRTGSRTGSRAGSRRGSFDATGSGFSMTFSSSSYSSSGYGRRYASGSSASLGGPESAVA
# UniProt P18859, sequence (P18859 whole entry): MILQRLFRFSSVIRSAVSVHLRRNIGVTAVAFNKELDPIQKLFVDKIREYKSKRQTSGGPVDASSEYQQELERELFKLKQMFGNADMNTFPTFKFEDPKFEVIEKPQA
# UniProt P45877, sequence (P45877 whole entry): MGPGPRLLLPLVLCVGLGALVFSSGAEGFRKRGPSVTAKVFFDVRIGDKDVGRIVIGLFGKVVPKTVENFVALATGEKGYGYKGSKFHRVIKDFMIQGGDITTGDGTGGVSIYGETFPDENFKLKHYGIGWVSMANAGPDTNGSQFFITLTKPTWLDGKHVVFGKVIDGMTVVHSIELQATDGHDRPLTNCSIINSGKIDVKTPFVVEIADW
# UniProt P49773, sequence (P49773 whole entry): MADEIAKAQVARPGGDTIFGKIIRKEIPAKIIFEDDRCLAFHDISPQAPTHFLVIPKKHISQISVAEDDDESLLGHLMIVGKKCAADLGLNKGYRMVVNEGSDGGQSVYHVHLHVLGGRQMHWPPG
row,Target,lysine labeling ratio R10:1
1,VAMP8 (lysine site: K64) (UniProt Q9BV40),2.52 (inactive)
2,ITGAV (lysine site: K233) (UniProt P06756),2.51 (inactive)
3,GALNT7 (lysine site: K624) (UniProt Q86SF2),1.81 (active)
4,UniProt Q99466 (lysine site: K1372),9.22 (inactive)
5,CCT4 (lysine site: K395) (UniProt P50991),3.34 (inactive)
6,UniProt P18859 (lysine site: K46),4.7 (inactive)
7,UniProt Q15149 (lysine site: K810),2.16 (inactive)
8,SPTBN1 (lysine site: K1884) (UniProt Q01082),4.5 (inactive)
9,CYR61 (lysine site: K208) (UniProt O00622),2.96 (inactive)
10,JPT2 (lysine site: K67) (UniProt Q9H910),4.42 (inactive)
11,CELSR2 (lysine site: K2300) (UniProt Q9HCU4),1.18 (active)
12,PICALM (lysine site: K324) (UniProt Q13492),1.36 (active)
13,PTPRF (lysine site: K61) (UniProt P10586),1.48 (active)
14,PPIC (lysine site: K49) (UniProt P45877),1.58 (active)
15,RPL4 (lysine site: K294) (UniProt P36578),3.4 (inactive)
16,CCT8 (lysine site: K326) (UniProt P50990),3.67 (inactive)
17,CD109 (lysine site: K494) (UniProt Q6YHK3),8.05 (inactive)
18,PGRMC1 (lysine site: K102) (UniProt O00264),5.04 (inactive)
19,UniProt P16144 (lysine site: K662),1.57 (active)
20,UniProt O95490 (lysine site: K494),1.07 (active)

row,Target,lysine labeling ratio R10:1
1,DNAJA1 (lysine site: K144) (UniProt P31689),2.55 (inactive)
2,PSMC3 (lysine site: K372) (UniProt P17980),2.19 (inactive)
3,PRDX1 (lysine site: K109) (UniProt Q06830),2.64 (inactive)
4,FLOT1 (lysine site: K246) (UniProt O75955),2.54 (inactive)
5,HINT1 (lysine site: K30) (UniProt P49773),1.48 (active)
6,MYH9 (lysine site: K656) (UniProt P35579),2.88 (inactive)
7,APP (lysine site: K522) (UniProt P05067),5.65 (inactive)
8,PSME2 (lysine site: K15) (UniProt Q9UL46),6.45 (inactive)
9,CDH13 (lysine site: K178) (UniProt P55290),7.63 (inactive)
10,FH (lysine site: K66) (UniProt P07954),2.79 (inactive)
11,SFN (lysine site: K77) (UniProt P31947),3.35 (inactive)
12,LAMB1 (lysine site: K1708) (UniProt P07942),3.33 (inactive)
13,UniProt Q15149 (lysine site: K4173),1.95 (active)
14,IGF2R (lysine site: K1579) (UniProt P11717),0.605 (active)
15,ACIN1 (lysine site: K81) (UniProt Q9UKV3),3.67 (inactive)
16,UniProt P61160 (lysine site: K368),3.41 (inactive)
17,PTPRJ (lysine site: K876) (UniProt Q12913),3.12 (inactive)
18,FLNB (lysine site: K1780) (UniProt O75369),2.69 (inactive)
19,FRAS1 (lysine site: K2396) (UniProt Q86XX4),1.59 (active)
20,SLC39A10 (lysine site: K317) (UniProt Q9ULF5),6.58 (inactive)
